The nature of assay [1]: qHTS assay to identify small molecule agonists of the RXR signaling pathway - cell viability counter screen (AID 1159529). Note: nearly all actives have a fitted effect of over 50% in size. Note: potency is the fitted concentration of half-maximal effect. To be noted: RXR-alpha-bla HEK293T viability, CellTiter-Glo, 16 h; series mostly up to 76.8 µM. A digest of the protocol:
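Steps: seed RXR-alpha-UAS-bla HEK 293T cells in assay medium containing 2% charcoal-stripped FBS; incubate 5 hr; add compounds in DMSO; incubate 16 hr at 37 C; after the bla read, add CellTiter-Glo and read luminescence at 30 min.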

Assay [2] is described as follows: qHTS assay to identify small molecule agonists of the hypoxia (HIF-1) signaling pathway - cell viability counter screen (AID 1224844; calls by dose curve; note: nearly all actives have a fitted effect of over 50% in size; note: potency is the fitted concentration of half-maximal effect). To be noted: HRE-bla ME-180 viability, CellTiter-Glo luminescence, 17 h; series mostly up to 76.8 µM. A digest of the protocol: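 HRE-bla ME-180 cells, 2,000/well in 0.5% dialyzed FBS medium, treated 17 h at 37C with compounds. Viability read in the same wells as the bla reporter, by CellTiter-Glo luminescence after 30 min at room temperature.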

Assay [3] in a line: qHTS RealTime-Glo MT Cell Viability Assay in HEK293 cells - 16 hour (AID 1224872). Note: potency is the fitted concentration of half-maximal effect; nearly all actives have a fitted effect of over 50% in size. To be noted: RealTime-Glo luminescence; series mostly up to 76.8 µM. The method in brief:
(§1)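 Quantitative high-throughput screen of the Tox21 10K library in HEK293: cells and RealTime-Glo reagents plated together, compound added at 5 h, luminescence monitored through 40 h at 37 C.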
Background: In qHTS, concentration-response curves come from the screen itself.

A short description of assay [4]: qHTS RealTime-Glo MT Cell Viability Assay in HEK293 cells - 24 hour (AID 1224886). Note: nearly all actives have a fitted effect of over 50% in size. Note: potency is the fitted concentration of half-maximal effect. To be noted: RealTime-Glo luminescence; series mostly up to 76.8 µM. The method in brief:
as §1

Assay [5] in a line: qHTS assay to identify small molecule agonists of the androgen receptor (AR) signaling pathway in the presence of an antagonist - cell viability counter screen (AID 1259379).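 Note: MDA-kb2 human breast cancer cells carrying an MMTV luciferase reporter; nearly all actives have a fitted effect of over 25% in size.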 To be noted: MDA-kb2 viability, CellTiter-Fluor, 16 h; series mostly up to 92.4 µM. The method in brief:
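MDA-kb2 cells (MMTV-luciferase, AR/GR), 3,000/well, 5 h attachment, then 3.0 µM nilutamide (final) and compounds at 15 concentrations. Viability by CellTiter-Fluor fluorescence after 16 h at 37 °C, 0% CO2, in the reporter wells.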

A short description of assay [6]: qHTS assay to identify small molecule agonists of the estrogen receptor beta (ER-beta) signaling pathway - cell viability counter screen (AID 1259380). Note: potency is the fitted concentration of half-maximal effect; nearly all actives have a fitted effect of over 30% in size. To be noted: ER-beta-bla HEK293T viability, CellTiter-Glo luminescence, 16 h; series mostly up to 92.4 µM. The method in brief:
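ER-beta-UAS-bla HEK293T cells in medium with 2% charcoal-stripped FBS, pre-incubated 6 hr, then treated 16 hr at 37C. Cytotoxicity read in the same wells by CellTiter-Glo luminescence after 30 min at room temperature.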

A short description of assay [7]: Human pregnane X receptor (PXR) small molecule agonists, qHTS cell viability counter screen (AID 1346977). Note: nearly all actives have a fitted effect of over 50% in size. To be noted: PXR-Luc HepG2 viability, CellTiter-Fluor, 24 h; series mostly up to 92.4 µM. A digest of the protocol: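 Cytotoxicity counter screen run in the same wells as the PXR luciferase assay, using PXR-Luc HepG2 cells in charcoal-stripped serum medium. Viability: CellTiter-Fluor fluorescence after 24hr compound treatment.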

Assay [8] can be described thus: Caspase-3/7 induction in HepG2 cells by small molecules, qHTS cell viability counter screen (AID 1346981). Note: nearly all actives have a fitted effect of over 30% in size. Particulars: CellTiter-Fluor fluorescence, 17 h; series mostly up to 92.4 µM. A digest of the protocol: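 Wild-type HepG2 cells, 2,000/well, settled 5 hr at 37 C, 5% CO2 before compound addition. Viability read by CellTiter-Fluor fluorescence, reagent added after 16 hr compound exposure, then 1 hr at 37C, in the same wells as the caspase read.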

The nature of assay [9]: qHTS RealTime-Glo MT Cell Viability Assay in HepG2 cells - 8 hour (AID 1224873). Note: nearly all actives have a fitted effect of over 55% in size. To be noted: RealTime-Glo luminescence; series mostly up to 76.8 µM. The method in brief: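 HepG2 cells (600/well) mixed with RealTime-Glo MT reagent, settled 5 h at 37 C/5% CO2 before compound addition. Nonlytic NanoLuc luminescence from viable-cell prosubstrate reduction read repeatedly during 40 h treatment at 37 C.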

Assay [10] addresses Thyrotropin-releasing hormone receptor (Homo sapiens) (UniProt P34981). Description: qHTS assay to identify small molecule agonists of the thyrotropin-releasing hormone receptor (TRHR) signaling pathway (AID 1346891; calls by dose curve;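 note: HEK293 cells expressing TRHR with calcium dye readout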). Particulars: TRHR-HEK293 calcium fluorescence, agonist mode; series mostly up to 57.6 µM. A digest of the protocol: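 Cells: TRHR-Hek293, seeded and incubated 18 h. Dye loading: 2 h at 37 °C. Compound added from DMSO stock by pin tool. Read-out: kinetic calcium fluorescence over 3 min.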

For assay [11], the target named is Cytochrome P450 3A4 (Homo sapiens) (UniProt P08684). Description: Cytochrome P450 Family 3 Subfamily A Member 4 (CYP3A4) small molecule antagonists: luciferase reporter qHTS assay (AID 1671201). Note: nearly all actives have a fitted effect of over 50% in size. Note: potency is the fitted concentration of half-maximal effect. Particulars: P450-Glo CYP3A4 enzyme, luciferin luminescence, 1 h; series mostly up to 115 µM. The method in brief:
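qHTS, 1536-well. CYP3A4 + proluciferin substrate, cpd 10 min RT → NADPH regen 1 h RT → detection reagent 20 min → luminescence (RLU). Ketoconazole positive control.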
On the technique in general: In a reporter assay the amount or activity of a reporter protein is the signal.

Assay [12] is described as follows: qHTS assay to test for compound auto fluorescence at 535 nm (green) in HepG2 cells (AID 720675). Particulars: green autofluorescence 485/535 nm, 1 h; series mostly up to 46 µM.
The nature of assay [13]: qHTS assay to test for compound auto fluorescence at 535 nm (green) in HEK293 cells (AID 720680). To be noted: green autofluorescence 485/535 nm; series mostly up to 46 µM.
Assay [14] is described as follows: qHTS assay to test for compound auto fluorescence at 535 nm (green) in HEK293 cell free culture (AID 720682). To be noted: cell-free medium, green autofluorescence 485/535 nm; series mostly up to 46 µM. The method in brief:
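No cells present: wells hold DMEM supplemented with 10% FBS, into which compound or vehicle is pinned. Green emission is then recorded (485 nm excitation, 535 nm emission) and scaled to fluorescein.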

A short description of assay [15]: qHTS assay to test for compound auto fluorescence at 590 nm (red) in HEK293 cell free culture (AID 720683). Particulars: cell-free medium autofluorescence, Ex540/Em590 red; series mostly up to 46 µM. A digest of the protocol:
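Cell-free wells of DMEM with 10% FBS received compound, and intrinsic fluorescence was read at excitation/emission 540/590 nm. Values expressed as equivalence to Rose Bengal sodium.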

A short description of assay [16]: qHTS assay to test for compound auto fluorescence at 590 nm (red) in HepG2 cell free culture (AID 720684). To be noted: cell-free medium autofluorescence, red 540/590 nm; series mostly up to 46 µM. A digest of the protocol:
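Compound was pinned into wells holding MEM with 10% FBS and no cells, and red fluorescence was read at Ex/Em 540/590 nm. Signal is expressed as auto fluorescence equivalency relative to Rose Bengal sodium.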

A short description of assay [17]: qHTS assay to test for compound auto fluorescence at 460 nm (blue) in HepG2 cell free culture (AID 720685). To be noted: Cell-free culture medium, blue autofluorescence 405/460 nm; series mostly up to 46 µM. A digest of the protocol:
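Compound (23 nL) or DMSO pinned into cell-free MEM with 10% FBS; blue fluorescence read at 405/460 nm excitation/emission, expressed as auto-fluorescence equivalency to triamterene.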

Assay [18] addresses Nuclear receptor subfamily 1 group I member 3 (Homo sapiens) (UniProt Q14994). Kind of assay: qHTS assay to identify small molecule agonists of the constitutive androstane receptor (CAR) signaling pathway (AID 1224839). Note: nearly all actives have a fitted effect of over 15% in size. Note: potency is the fitted concentration of half-maximal effect. Particulars: HepG2 hCAR CYP2B6-luciferase, agonist mode, 24 h; series mostly up to 92.4 µM. A digest of the protocol:
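Cells were plated and incubated 4 hrs, then dosed with compounds at 15 concentrations. PK11195 was added to 0.75 uM final. After 24 hrs at 37 C, luciferase luminescence was measured.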

The nature of assay [19]: A CellTox Green Cytotoxicity Assay to monitor cytotoxicity in HEK293 cells - 24 hour (AID 1224875). Note: nearly all actives have a fitted effect of over 45% in size. Note: potency is the fitted concentration of half-maximal effect. Particulars: CellTox Green fluorescence; series mostly up to 76.8 µM. The method in brief: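 HEK293 cells, 600/well, were preincubated 5 hours and then exposed to compounds at 37 C for up to 40 hours. A cell-impermeant cyanine dye staining dead-cell DNA was read by fluorescence at 0, 8, 16, 24, 32 and 40 h time points.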

Assay [20] addresses Cytochrome P450 2D6 (Homo sapiens) (UniProt P10635). Description: Cytochrome P450 Family 2 Subfamily D Member 6 (CYP2D6) small molecule antagonists: luciferase reporter qHTS assay (AID 1671196). Note: nearly all actives have a fitted effect of over 50% in size. Note: potency is the fitted concentration of half-maximal effect. Particulars: P450-Glo CYP2D6 enzyme assay, luciferin luminescence, 1 h; series mostly up to 115 µM. A digest of the protocol: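 Cell-free P450-Glo system: CYP2D6 with proluciferin substrate was pre-incubated with compound for 10 min, then reacted with NADPH regeneration for 1 h at room temperature. Luciferin product was detected after 20 min, and data were reported as relative luminescence units.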

Inconclusive results are not listed. Active and inactive are the calls of the source. Unless noted, calls come from the whole dose curve; as a rule, active = well fitted curve in the direction sought with a large enough effect in the repeat runs; inconclusive = weak or mixed curves; inactive = no such curve, though single readings can be large; an effect the other way counts as inactive or inconclusive.

Sequence of Thyrotropin-releasing hormone receptor (Homo sapiens) (P34981 whole entry, looked up): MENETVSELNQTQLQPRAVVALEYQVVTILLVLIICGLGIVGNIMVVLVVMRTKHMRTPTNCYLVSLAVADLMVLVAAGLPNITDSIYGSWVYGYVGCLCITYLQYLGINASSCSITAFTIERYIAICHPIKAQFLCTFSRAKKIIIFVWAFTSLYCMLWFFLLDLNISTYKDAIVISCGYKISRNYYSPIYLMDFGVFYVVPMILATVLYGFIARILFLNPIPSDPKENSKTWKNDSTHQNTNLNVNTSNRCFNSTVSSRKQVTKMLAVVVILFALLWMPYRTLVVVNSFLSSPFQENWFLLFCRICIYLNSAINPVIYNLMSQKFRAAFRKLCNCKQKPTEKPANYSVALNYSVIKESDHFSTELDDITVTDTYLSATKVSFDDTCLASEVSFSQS
Sequence of Cytochrome P450 2D6 (Homo sapiens) (P10635 whole entry, looked up): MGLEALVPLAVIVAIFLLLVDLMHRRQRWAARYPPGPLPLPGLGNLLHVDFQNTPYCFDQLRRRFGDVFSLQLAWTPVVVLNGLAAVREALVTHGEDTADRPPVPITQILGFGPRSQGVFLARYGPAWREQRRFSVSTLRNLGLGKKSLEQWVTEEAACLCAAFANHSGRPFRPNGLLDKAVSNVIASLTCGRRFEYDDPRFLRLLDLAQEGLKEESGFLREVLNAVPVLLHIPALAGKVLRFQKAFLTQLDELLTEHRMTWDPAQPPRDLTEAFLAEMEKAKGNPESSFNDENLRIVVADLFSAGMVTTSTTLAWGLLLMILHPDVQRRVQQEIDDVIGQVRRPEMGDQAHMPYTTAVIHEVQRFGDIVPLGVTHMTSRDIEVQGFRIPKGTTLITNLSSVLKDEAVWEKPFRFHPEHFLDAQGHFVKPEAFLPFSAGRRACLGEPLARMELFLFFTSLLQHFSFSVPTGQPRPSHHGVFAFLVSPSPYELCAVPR
Sequence of Cytochrome P450 3A4 (Homo sapiens) (P08684 whole entry, looked up): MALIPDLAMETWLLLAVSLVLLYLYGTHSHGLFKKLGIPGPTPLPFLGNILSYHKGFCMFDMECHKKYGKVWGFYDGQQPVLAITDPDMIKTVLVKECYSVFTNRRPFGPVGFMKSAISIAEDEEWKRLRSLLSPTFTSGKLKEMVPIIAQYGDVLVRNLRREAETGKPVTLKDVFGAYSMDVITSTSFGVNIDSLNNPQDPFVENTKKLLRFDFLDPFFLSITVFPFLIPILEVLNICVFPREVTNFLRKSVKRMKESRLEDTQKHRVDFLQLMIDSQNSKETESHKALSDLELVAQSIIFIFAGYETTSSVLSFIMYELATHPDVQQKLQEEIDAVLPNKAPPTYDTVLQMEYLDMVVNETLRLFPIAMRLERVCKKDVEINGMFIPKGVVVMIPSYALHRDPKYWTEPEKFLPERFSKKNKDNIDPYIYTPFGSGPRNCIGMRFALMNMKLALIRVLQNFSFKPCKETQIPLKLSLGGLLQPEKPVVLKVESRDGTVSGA
Sequence of Nuclear receptor subfamily 1 group I member 3 (Homo sapiens) (Q14994 whole entry, looked up): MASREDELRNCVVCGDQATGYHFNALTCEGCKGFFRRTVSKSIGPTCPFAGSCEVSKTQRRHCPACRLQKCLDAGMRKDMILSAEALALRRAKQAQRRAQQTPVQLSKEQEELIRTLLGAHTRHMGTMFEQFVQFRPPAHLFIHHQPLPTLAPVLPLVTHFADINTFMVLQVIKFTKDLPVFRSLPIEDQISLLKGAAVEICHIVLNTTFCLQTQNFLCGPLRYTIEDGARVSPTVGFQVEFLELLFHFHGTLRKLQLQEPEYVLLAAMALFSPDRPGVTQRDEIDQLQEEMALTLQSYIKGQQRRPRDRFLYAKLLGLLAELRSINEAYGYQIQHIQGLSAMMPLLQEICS

As to `C[C@]12CC[C@@H](O)C[C@@H]1CC[C@@H]1[C@@H]2CC[C@]2(C)C(=O)CC[C@@H]12`, the Potency in assay [1] is 17.4 µM (active); in [2] it was 21.9 µM (active); in assay [3] it was 38.9 µM (active); in assay [4], 38.9 µM (active); in [6], 27.3 µM (active). Further, the Potency result in assay [5], in [7] and in [8] was “inactive” in each case.
Regarding `CC(c1ccccc1)(c1ccc(O)cc1)c1ccc(O)cc1`, the Potency is 54.9 µM (active) in [2], 54.5 µM (active) in assay [6] and 25.2 µM (active) in [11]. The Potency result in assay [9] is “inactive”. The result in [10] was inactive.
As to `COc1ccc(C(c2ccc(OC)cc2)C(Cl)(Cl)Cl)cc1`, the Potency entry in assay [12], in [13], in assay [14], in assay [17], in assay [2] and in assay [19] was “inactive” in each case. For the same molecule, the Potency result in [11] was “inactive”. Besides, the call in [15], in assay [16] and in [10] was inactive. Also, the Potency was 2.42 µM (active) in assay [18], 48.7 µM (active) in [4] and 44.5 µM (active) in assay [20].
Take `CCc1cccc(CC)c1N`: the Potency result in assay [18] was “inactive”.
On to `O=C(Nc1ccccc1-c1ccc(Cl)cc1)c1cccnc1Cl`, for which the Potency entry in assay [12], in assay [13], in assay [14], in assay [17], in assay [9] and in assay [5] was “inactive” throughout. Also, the Potency result in assay [7] and in assay [8] was “inactive” in each case. The outcome in assay [15], in [16] and in [10] was inactive. Besides, the results for the Potency in assay [6] and in assay [20] were 14.5 µM (active) and 30.4 µM (active), respectively.
As to `ClC(Cl)=C(c1ccc(Cl)cc1)c1ccccc1Cl`, the Potency in assay [1] was 24.5 µM (active); in [18], 21.7 µM (active). Besides, the Potency entry in assay [2], in assay [9], in [5], in assay [8], in [20] and in assay [11] was “inactive” each time. The outcome in assay [10] was inactive.
With `Cc1nnc2n1-c1sc(CCc3ccc(CC(C)C)cc3)cc1C(c1ccccc1Cl)=NC2C` (stereo not given), the Potency entry in assay [12], in [13], in assay [14], in assay [17] and in assay [19] was “inactive” each time. The molecule was called inactive in [15], in assay [16] and in assay [10]. Moreover, the Potency is 23.9 µM (active) in assay [1]; 19 µM (active) in [2]; 19 µM (active) in assay [3]; 10.7 µM (active) in [4]; 29.8 µM (active) in assay [6].
Turning to `COc1cc(OC)c(OC)cc1C=O`, the Potency result in assay [12], in assay [13], in assay [14], in assay [17], in assay [1] and in assay [18] was “inactive” each time. Besides, the Potency result in assay [9], in [19], in [4] and in [5] was “inactive” in each case. The outcome in assay [15], in [16] and in assay [10] was inactive. Further, the Potency in [20] is 19.4 µM (active).
For `CNC(=O)Oc1cc(C)c(SC)c(C)c1`, the Potency result in [1], in assay [9], in assay [5], in assay [7], in assay [8] and in assay [20] was “inactive” throughout. Also, the Potency in [18] is 61.1 µM (active); in assay [19] it was 21.9 µM (active). Besides, the result in assay [10] was inactive.

These data come from PubChem BioAssay (Tox21).
